Reference: article PMC7862700, “An all-to-all approach to the identification of sequence-specific readers for epigenetic DNA modifications on cytosine”

What was measured:
Assay in all cases: DAPPL (digital affinity profiling via proximity ligation, sequencing); 10 mM Tris-HCl pH 7.5, 50 mM NaCl, 1 mM DTT, 4% glycerol, room temperature, 30 min; GST-TFs on glutathione beads, 16-mer random dsDNA library, 0.1% formaldehyde crosslink after washing; high values mean tight binding
Settings in all cases: protein: recombinant; tags: N-terminal GST; dsDNA, one strand shown
[1] = target: T1, ERF (Homo sapiens, UniProt P50548 1-548)
T1 sequence: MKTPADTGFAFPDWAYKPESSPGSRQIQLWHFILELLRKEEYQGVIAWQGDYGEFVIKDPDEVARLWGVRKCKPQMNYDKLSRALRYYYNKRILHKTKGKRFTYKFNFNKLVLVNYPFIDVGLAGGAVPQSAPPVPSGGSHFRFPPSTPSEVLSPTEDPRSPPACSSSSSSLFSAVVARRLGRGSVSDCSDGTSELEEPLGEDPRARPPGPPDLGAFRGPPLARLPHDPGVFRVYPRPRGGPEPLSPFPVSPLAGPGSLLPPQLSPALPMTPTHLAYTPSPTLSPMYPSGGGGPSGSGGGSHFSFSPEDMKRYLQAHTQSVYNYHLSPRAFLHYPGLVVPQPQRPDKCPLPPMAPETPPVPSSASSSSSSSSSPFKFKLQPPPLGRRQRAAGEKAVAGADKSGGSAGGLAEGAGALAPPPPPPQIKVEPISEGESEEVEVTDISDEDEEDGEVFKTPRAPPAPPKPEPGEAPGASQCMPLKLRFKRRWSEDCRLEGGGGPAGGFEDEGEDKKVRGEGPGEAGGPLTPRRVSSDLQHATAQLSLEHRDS
Method in brief: (§1)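 Sequencing on an Illumina NextSeq500 followed washing, crosslinking with 0.1% formaldehyde, proximity ligation (BsaI/T4 ligase, 1 h, 37 °C) and PCR amplification of pools that had been incubated for 30 min at room temperature with 200 nmole of a random double-stranded 16-mer DNA library in Tris/NaCl/DTT/glycerol buffer. Each pool held DNA-barcoded human transcription factors, expressed in yeast as GST fusions and captured on glutathione beads, plus a tag-only sample. Binding signal is a hexamer's read frequency for a factor divided by its frequency in the tag-only sample.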

[2] = target: T2, ETV3L (Homo sapiens, UniProt Q6ZN32 1-361)
T2 sequence: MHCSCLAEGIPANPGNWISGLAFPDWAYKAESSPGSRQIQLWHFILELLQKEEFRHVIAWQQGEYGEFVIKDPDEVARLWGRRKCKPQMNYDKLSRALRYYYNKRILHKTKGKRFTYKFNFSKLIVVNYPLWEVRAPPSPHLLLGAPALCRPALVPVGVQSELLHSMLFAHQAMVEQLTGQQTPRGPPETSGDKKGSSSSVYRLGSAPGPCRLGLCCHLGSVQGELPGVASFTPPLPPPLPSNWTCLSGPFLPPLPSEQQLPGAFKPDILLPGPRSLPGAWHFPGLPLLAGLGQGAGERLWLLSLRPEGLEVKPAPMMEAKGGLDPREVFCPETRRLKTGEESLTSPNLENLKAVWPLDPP
Method in brief: as §1

[3] = target: T3, ETS2 (Homo sapiens, UniProt P15036 1-469)
T3 sequence: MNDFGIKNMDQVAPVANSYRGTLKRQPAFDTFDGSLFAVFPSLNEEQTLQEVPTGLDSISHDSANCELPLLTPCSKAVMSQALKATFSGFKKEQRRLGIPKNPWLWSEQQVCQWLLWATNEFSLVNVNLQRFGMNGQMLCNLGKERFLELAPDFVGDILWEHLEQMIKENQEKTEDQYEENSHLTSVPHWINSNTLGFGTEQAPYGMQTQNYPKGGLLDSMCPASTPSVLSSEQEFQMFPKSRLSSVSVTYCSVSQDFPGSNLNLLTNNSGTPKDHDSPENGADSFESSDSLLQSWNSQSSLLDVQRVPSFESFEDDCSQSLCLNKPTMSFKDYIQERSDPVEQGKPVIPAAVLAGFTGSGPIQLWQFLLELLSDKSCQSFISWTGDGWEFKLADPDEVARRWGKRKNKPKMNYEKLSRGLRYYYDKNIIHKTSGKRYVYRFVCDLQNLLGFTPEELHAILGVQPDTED
Method in brief: as §1

[4] = target: T4, SPDEF (Homo sapiens, UniProt O95238 1-335)
T4 sequence: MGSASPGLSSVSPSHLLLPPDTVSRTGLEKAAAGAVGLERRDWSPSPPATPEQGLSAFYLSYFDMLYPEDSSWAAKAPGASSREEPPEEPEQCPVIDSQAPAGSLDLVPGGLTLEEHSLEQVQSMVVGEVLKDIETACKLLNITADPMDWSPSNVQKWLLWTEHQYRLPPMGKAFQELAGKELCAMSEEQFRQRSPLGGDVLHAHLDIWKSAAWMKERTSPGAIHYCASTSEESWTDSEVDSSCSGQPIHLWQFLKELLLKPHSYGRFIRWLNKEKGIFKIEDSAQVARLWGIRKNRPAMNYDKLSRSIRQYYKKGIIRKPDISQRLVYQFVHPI
Method in brief: as §1

[5] = target: T5, ETV7 (Homo sapiens, UniProt Q9Y603 1-341)
T5 sequence: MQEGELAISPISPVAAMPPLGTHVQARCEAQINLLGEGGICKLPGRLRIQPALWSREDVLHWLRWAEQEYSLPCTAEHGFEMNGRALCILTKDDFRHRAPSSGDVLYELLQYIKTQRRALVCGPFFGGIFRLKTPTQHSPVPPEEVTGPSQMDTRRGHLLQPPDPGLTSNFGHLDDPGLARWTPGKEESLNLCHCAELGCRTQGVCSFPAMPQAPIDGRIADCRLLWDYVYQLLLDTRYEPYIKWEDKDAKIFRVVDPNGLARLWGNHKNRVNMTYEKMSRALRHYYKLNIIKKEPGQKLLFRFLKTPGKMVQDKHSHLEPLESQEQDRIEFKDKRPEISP
Method in brief: as §1

[6] = target: T6, ELF5 (Homo sapiens, UniProt Q9UKW6-2 1-255)
T6 sequence: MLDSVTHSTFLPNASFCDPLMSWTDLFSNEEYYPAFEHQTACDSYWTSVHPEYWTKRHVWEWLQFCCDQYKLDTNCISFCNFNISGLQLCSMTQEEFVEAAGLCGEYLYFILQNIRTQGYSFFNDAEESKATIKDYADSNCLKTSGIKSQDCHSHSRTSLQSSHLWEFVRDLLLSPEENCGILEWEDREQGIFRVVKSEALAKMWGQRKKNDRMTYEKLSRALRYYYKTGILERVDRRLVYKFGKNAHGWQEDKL
Method in brief: as §1

[7] = target: T7, ETV3 (Homo sapiens, UniProt P41162-2 1-143)
T7 sequence: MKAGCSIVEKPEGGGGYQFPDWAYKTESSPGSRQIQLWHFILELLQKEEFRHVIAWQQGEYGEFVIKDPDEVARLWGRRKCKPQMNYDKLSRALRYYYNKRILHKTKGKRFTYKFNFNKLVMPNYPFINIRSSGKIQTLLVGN
Method in brief: as §1

[8] = target: ETV6 (Homo sapiens, UniProt P41212 1-452)
Method in brief: as §1

Sequence of ETV6 (P41212 whole entry): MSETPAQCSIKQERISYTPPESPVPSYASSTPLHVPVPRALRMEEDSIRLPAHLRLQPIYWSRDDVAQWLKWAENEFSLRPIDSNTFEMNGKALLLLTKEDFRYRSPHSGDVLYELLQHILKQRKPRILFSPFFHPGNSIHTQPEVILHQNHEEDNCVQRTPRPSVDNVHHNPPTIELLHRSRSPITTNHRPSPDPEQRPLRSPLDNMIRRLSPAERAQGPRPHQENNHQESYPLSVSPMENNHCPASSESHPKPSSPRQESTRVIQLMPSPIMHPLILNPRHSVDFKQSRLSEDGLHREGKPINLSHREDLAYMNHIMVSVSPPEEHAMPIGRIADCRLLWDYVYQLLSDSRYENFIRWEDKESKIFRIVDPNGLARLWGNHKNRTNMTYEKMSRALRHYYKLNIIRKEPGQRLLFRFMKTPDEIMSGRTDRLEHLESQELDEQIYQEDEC

Sequence	binding signal [1]	binding signal [2]	binding signal [3]	binding signal [4]	binding signal [5]	binding signal [6]	binding signal [7]	binding signal [8]
ACGACT	1.15 fold enrichment (6-mer frequency, TF over GST control)	1.28 fold enrichment (6-mer frequency, TF over GST control)	1.28 fold enrichment (6-mer frequency, TF over GST control)	1.19 fold enrichment (6-mer frequency, TF over GST control)	1.17 fold enrichment (6-mer frequency, TF over GST control)	1.23 fold enrichment (6-mer frequency, TF over GST control)	1.22 fold enrichment (6-mer frequency, TF over GST control)	1.17 fold enrichment (6-mer frequency, TF over GST control)
CTTTGA	1.18 fold enrichment (6-mer frequency, TF over GST control)	1.11 fold enrichment (6-mer frequency, TF over GST control)	1.15 fold enrichment (6-mer frequency, TF over GST control)	1.1 fold enrichment (6-mer frequency, TF over GST control)	1.34 fold enrichment (6-mer frequency, TF over GST control)	1.16 fold enrichment (6-mer frequency, TF over GST control)	1.35 fold enrichment (6-mer frequency, TF over GST control)	1.25 fold enrichment (6-mer frequency, TF over GST control)
AAACCT	1.18 fold enrichment (6-mer frequency, TF over GST control)	1.07 fold enrichment (6-mer frequency, TF over GST control)	1.13 fold enrichment (6-mer frequency, TF over GST control)	1.05 fold enrichment (6-mer frequency, TF over GST control)	1.16 fold enrichment (6-mer frequency, TF over GST control)	1.13 fold enrichment (6-mer frequency, TF over GST control)	1.1 fold enrichment (6-mer frequency, TF over GST control)	1.16 fold enrichment (6-mer frequency, TF over GST control)
ATCGAC	1.1 fold enrichment (6-mer frequency, TF over GST control)	1.21 fold enrichment (6-mer frequency, TF over GST control)	1.1 fold enrichment (6-mer frequency, TF over GST control)	1.06 fold enrichment (6-mer frequency, TF over GST control)	1.28 fold enrichment (6-mer frequency, TF over GST control)	1.09 fold enrichment (6-mer frequency, TF over GST control)	1.25 fold enrichment (6-mer frequency, TF over GST control)	1.21 fold enrichment (6-mer frequency, TF over GST control)
CGCTTT	1.24 fold enrichment (6-mer frequency, TF over GST control)	1.26 fold enrichment (6-mer frequency, TF over GST control)	1.36 fold enrichment (6-mer frequency, TF over GST control)	1.2 fold enrichment (6-mer frequency, TF over GST control)	1.4 fold enrichment (6-mer frequency, TF over GST control)	1.25 fold enrichment (6-mer frequency, TF over GST control)	1.3 fold enrichment (6-mer frequency, TF over GST control)	1.31 fold enrichment (6-mer frequency, TF over GST control)
CATTCC	1.22 fold enrichment (6-mer frequency, TF over GST control)	1.28 fold enrichment (6-mer frequency, TF over GST control)	1.28 fold enrichment (6-mer frequency, TF over GST control)	1.29 fold enrichment (6-mer frequency, TF over GST control)	1.19 fold enrichment (6-mer frequency, TF over GST control)	1.28 fold enrichment (6-mer frequency, TF over GST control)	1.27 fold enrichment (6-mer frequency, TF over GST control)	1.3 fold enrichment (6-mer frequency, TF over GST control)
AAAAAT	1.35 fold enrichment (6-mer frequency, TF over GST control)	1.34 fold enrichment (6-mer frequency, TF over GST control)	1.3 fold enrichment (6-mer frequency, TF over GST control)	1.21 fold enrichment (6-mer frequency, TF over GST control)	1.34 fold enrichment (6-mer frequency, TF over GST control)	1.3 fold enrichment (6-mer frequency, TF over GST control)	1.29 fold enrichment (6-mer frequency, TF over GST control)	1.35 fold enrichment (6-mer frequency, TF over GST control)
TTGTAA	1.36 fold enrichment (6-mer frequency, TF over GST control)	1.32 fold enrichment (6-mer frequency, TF over GST control)	1.23 fold enrichment (6-mer frequency, TF over GST control)	1.26 fold enrichment (6-mer frequency, TF over GST control)	1.27 fold enrichment (6-mer frequency, TF over GST control)	1.26 fold enrichment (6-mer frequency, TF over GST control)	1.3 fold enrichment (6-mer frequency, TF over GST control)	1.28 fold enrichment (6-mer frequency, TF over GST control)
TTAGGG	1.21 fold enrichment (6-mer frequency, TF over GST control)	1.14 fold enrichment (6-mer frequency, TF over GST control)	1.08 fold enrichment (6-mer frequency, TF over GST control)	1.18 fold enrichment (6-mer frequency, TF over GST control)	1.06 fold enrichment (6-mer frequency, TF over GST control)	1.11 fold enrichment (6-mer frequency, TF over GST control)	1.11 fold enrichment (6-mer frequency, TF over GST control)	1.08 fold enrichment (6-mer frequency, TF over GST control)
CCGAAC	1.23 fold enrichment (6-mer frequency, TF over GST control)	1.27 fold enrichment (6-mer frequency, TF over GST control)	1.26 fold enrichment (6-mer frequency, TF over GST control)	1.28 fold enrichment (6-mer frequency, TF over GST control)	1.14 fold enrichment (6-mer frequency, TF over GST control)	1.21 fold enrichment (6-mer frequency, TF over GST control)	1.18 fold enrichment (6-mer frequency, TF over GST control)	1.28 fold enrichment (6-mer frequency, TF over GST control)
ACGAAA	1.34 fold enrichment (6-mer frequency, TF over GST control)	1.13 fold enrichment (6-mer frequency, TF over GST control)	1.15 fold enrichment (6-mer frequency, TF over GST control)	1.18 fold enrichment (6-mer frequency, TF over GST control)	1.23 fold enrichment (6-mer frequency, TF over GST control)	1.09 fold enrichment (6-mer frequency, TF over GST control)	1.03 fold enrichment (6-mer frequency, TF over GST control)	1.13 fold enrichment (6-mer frequency, TF over GST control)
AACATT	1.33 fold enrichment (6-mer frequency, TF over GST control)	1.34 fold enrichment (6-mer frequency, TF over GST control)	1.29 fold enrichment (6-mer frequency, TF over GST control)	1.16 fold enrichment (6-mer frequency, TF over GST control)	1.36 fold enrichment (6-mer frequency, TF over GST control)	1.3 fold enrichment (6-mer frequency, TF over GST control)	1.32 fold enrichment (6-mer frequency, TF over GST control)	1.39 fold enrichment (6-mer frequency, TF over GST control)
CCTCTA	1.34 fold enrichment (6-mer frequency, TF over GST control)	1.38 fold enrichment (6-mer frequency, TF over GST control)	1.46 fold enrichment (6-mer frequency, TF over GST control)	1.32 fold enrichment (6-mer frequency, TF over GST control)	1.36 fold enrichment (6-mer frequency, TF over GST control)	1.48 fold enrichment (6-mer frequency, TF over GST control)	1.33 fold enrichment (6-mer frequency, TF over GST control)	1.3 fold enrichment (6-mer frequency, TF over GST control)
ACTTTC	1.63 fold enrichment (6-mer frequency, TF over GST control)	1.59 fold enrichment (6-mer frequency, TF over GST control)	1.6 fold enrichment (6-mer frequency, TF over GST control)	1.51 fold enrichment (6-mer frequency, TF over GST control)	1.51 fold enrichment (6-mer frequency, TF over GST control)	1.74 fold enrichment (6-mer frequency, TF over GST control)	1.63 fold enrichment (6-mer frequency, TF over GST control)	1.57 fold enrichment (6-mer frequency, TF over GST control)
TATTAC	1.22 fold enrichment (6-mer frequency, TF over GST control)	1.2 fold enrichment (6-mer frequency, TF over GST control)	1.18 fold enrichment (6-mer frequency, TF over GST control)	1.23 fold enrichment (6-mer frequency, TF over GST control)	1.16 fold enrichment (6-mer frequency, TF over GST control)	1.16 fold enrichment (6-mer frequency, TF over GST control)	1.24 fold enrichment (6-mer frequency, TF over GST control)	1.28 fold enrichment (6-mer frequency, TF over GST control)
